SMILES strings stand for the structures.

We go through seven compounds from ChEMBL document CHEMBL1961873, “Compounds: GSK PKIS; Assays: Nanosyn kinase panel” (2012).

For test [1], the target named is Glycogen synthase kinase-3 beta (Homo sapiens) (UniProt P49841). Particulars: at 1 µM.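 Also: reported values are mean percent inhibition of GSK3B.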
Test [2] deals with Homeodomain-interacting protein kinase 1 (Homo sapiens) (UniProt Q86Z02). The following applies: at 0.1 µM.
Test [3] shares this target. Particulars: at 1 µM.
The target of test [4] is T1, Homeodomain-interacting protein kinase 4 (Homo sapiens) (UniProt Q8NE63).
T1 sequence (whole entry): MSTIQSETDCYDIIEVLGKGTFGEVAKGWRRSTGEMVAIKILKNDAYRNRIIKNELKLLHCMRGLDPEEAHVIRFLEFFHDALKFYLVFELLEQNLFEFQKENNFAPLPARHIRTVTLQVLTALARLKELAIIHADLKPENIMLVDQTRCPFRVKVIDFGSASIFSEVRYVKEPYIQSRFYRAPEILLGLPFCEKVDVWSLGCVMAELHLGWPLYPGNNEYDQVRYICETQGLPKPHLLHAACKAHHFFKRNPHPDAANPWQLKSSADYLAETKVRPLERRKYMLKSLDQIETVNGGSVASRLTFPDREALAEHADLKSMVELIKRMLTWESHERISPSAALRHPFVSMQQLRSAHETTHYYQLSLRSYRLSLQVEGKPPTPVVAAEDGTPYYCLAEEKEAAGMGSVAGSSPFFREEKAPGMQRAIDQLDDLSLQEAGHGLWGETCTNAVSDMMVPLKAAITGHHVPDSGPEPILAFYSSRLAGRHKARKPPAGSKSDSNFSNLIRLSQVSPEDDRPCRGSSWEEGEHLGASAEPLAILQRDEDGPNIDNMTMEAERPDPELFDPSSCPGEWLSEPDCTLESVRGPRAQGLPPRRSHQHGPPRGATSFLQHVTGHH
Particulars: at 0.1 µM.

Test [5] has as its target T1, Homeodomain-interacting protein kinase 4 (Homo sapiens). The following applies: at 1 µM.
The target in test [6] is Mitogen-activated protein kinase 9 (Homo sapiens) (UniProt P45984). The following applies: at 0.1 µM.
Sequence of Mitogen-activated protein kinase 9 (Homo sapiens) (P45984 whole entry, looked up): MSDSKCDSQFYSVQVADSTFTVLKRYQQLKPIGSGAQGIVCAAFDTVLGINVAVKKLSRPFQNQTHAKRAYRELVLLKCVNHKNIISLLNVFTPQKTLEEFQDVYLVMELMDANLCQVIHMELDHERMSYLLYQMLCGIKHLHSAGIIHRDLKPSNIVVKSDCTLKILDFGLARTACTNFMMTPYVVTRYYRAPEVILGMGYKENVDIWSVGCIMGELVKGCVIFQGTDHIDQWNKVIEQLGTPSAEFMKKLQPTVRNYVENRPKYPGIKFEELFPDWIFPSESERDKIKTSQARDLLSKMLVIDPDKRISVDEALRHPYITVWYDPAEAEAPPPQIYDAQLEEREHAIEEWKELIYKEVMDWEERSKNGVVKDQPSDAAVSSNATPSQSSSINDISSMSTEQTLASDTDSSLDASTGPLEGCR
The target is the same in test [7]. Particulars: at 1 µM.
Test [8] has as its target Mitogen-activated protein kinase 1 (Homo sapiens) (UniProt P28482). Particulars: at 0.1 µM.
For test [9] the target is unchanged. The following applies: at 1 µM.
The target of test [10] is Mitogen-activated protein kinase 3 (Homo sapiens) (UniProt P27361). The following applies: at 0.1 µM.
Sequence of Mitogen-activated protein kinase 3 (Homo sapiens) (P27361 whole entry): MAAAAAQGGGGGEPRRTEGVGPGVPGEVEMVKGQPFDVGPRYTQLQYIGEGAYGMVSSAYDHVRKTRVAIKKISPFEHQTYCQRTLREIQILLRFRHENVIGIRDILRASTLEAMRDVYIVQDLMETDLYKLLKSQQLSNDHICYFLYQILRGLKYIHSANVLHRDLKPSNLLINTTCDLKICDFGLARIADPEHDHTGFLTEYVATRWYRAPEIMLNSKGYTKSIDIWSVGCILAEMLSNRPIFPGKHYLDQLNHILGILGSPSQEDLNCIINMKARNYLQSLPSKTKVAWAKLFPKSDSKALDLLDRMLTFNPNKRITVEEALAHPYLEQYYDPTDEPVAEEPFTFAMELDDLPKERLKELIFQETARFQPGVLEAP
For test [11] the target is unchanged. Particulars: at 1 µM.
Test [12] concerns the target SRSF protein kinase 3 (Homo sapiens) (UniProt Q9UPE1). Particulars: at 0.1 µM.
For test [13] the target is unchanged. Particulars: at 1 µM.
Test [14] concerns the target Mitogen-activated protein kinase 14 (Homo sapiens) (UniProt Q16539). The following applies: at 0.1 µM.
The target is the same in test [15]. Particulars: at 1 µM.
Test [16] has as its target Mitogen-activated protein kinase 11 (Homo sapiens) (UniProt Q15759). The following applies: at 0.1 µM.
For test [17] the target is unchanged. Particulars: at 1 µM.
Test [18] deals with T2, Mitogen-activated protein kinase 13 (Homo sapiens) (UniProt O15264).
T2 sequence (whole entry): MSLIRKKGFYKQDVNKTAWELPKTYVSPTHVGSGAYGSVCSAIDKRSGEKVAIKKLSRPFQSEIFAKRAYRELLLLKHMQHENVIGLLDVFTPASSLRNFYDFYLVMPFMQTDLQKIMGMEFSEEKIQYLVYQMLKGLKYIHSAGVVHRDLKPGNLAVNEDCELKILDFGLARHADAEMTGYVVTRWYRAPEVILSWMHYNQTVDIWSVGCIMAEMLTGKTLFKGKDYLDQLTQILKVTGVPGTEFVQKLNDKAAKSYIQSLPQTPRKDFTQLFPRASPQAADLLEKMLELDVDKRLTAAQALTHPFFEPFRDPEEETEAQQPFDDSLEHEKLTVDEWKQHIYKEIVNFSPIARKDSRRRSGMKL
The following applies: at 0.1 µM.

Test [19] addresses T2, Mitogen-activated protein kinase 13 (Homo sapiens). Particulars: at 1 µM.
The target of test [20] is T3, Mitogen-activated protein kinase 12 (Homo sapiens) (UniProt P53778).
T3 sequence (whole entry): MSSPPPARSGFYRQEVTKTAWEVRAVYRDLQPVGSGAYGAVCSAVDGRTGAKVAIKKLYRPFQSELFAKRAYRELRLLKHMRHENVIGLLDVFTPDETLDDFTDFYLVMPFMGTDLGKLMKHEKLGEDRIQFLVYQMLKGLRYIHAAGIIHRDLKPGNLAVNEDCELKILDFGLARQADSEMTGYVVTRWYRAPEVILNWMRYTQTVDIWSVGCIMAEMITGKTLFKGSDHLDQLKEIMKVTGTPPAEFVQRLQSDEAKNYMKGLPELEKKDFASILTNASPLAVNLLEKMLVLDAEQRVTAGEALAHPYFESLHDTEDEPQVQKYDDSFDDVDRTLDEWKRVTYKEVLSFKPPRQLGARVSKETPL
The following applies: at 0.1 µM.

Sequence of Mitogen-activated protein kinase 11 (Homo sapiens) (Q15759 whole entry): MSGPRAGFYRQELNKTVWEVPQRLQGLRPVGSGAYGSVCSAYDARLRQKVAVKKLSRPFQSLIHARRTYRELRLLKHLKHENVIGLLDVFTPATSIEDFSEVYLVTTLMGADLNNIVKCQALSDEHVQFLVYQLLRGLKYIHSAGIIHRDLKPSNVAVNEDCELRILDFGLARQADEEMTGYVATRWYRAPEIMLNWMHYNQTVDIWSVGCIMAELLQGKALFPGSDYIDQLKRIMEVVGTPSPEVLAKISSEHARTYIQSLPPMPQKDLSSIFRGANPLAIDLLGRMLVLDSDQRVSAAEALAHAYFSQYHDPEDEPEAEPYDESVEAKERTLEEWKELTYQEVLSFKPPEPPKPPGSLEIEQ
Sequence of Mitogen-activated protein kinase 14 (Homo sapiens) (Q16539 whole entry): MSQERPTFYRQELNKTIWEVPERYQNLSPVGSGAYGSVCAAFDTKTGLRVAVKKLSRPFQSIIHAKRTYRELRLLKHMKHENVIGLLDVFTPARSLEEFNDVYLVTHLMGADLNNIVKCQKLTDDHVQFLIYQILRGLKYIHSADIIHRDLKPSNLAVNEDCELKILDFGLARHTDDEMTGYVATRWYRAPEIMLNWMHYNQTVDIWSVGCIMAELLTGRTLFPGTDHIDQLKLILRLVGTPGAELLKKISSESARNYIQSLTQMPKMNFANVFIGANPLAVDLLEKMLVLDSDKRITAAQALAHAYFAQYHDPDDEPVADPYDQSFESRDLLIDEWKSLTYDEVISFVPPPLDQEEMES
Sequence of Homeodomain-interacting protein kinase 1 (Homo sapiens) (Q86Z02 whole entry, looked up): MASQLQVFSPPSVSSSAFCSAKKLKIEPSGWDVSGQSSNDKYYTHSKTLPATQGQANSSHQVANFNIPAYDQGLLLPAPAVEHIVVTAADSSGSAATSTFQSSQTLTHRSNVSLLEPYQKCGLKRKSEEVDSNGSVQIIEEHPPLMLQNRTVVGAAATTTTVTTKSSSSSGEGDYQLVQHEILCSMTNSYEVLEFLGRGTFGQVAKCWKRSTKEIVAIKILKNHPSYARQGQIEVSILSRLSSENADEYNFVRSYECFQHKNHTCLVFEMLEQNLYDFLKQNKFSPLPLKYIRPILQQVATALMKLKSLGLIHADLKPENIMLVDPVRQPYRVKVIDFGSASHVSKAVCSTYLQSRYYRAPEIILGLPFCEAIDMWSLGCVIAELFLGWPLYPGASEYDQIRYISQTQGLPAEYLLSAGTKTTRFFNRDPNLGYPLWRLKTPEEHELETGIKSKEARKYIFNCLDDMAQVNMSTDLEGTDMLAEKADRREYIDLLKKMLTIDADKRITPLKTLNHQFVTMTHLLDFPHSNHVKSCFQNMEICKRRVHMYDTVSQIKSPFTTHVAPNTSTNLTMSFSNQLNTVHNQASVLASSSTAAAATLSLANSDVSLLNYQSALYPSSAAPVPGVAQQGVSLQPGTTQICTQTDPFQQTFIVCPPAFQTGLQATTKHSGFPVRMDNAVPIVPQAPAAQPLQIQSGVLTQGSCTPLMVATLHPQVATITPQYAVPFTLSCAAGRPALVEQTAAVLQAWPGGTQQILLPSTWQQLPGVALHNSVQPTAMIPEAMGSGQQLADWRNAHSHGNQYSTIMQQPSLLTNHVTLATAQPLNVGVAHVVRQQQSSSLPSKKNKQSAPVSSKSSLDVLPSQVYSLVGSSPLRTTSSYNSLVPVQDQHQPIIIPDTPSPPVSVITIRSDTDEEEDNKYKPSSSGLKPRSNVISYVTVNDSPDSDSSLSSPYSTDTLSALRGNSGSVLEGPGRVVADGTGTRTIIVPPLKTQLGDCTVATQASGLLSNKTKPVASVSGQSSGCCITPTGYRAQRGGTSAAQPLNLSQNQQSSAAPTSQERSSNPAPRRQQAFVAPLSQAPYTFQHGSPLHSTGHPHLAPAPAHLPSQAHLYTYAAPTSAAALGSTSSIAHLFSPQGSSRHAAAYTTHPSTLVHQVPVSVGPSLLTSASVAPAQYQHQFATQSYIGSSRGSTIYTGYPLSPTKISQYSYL
Sequence of SRSF protein kinase 3 (Homo sapiens) (Q9UPE1 whole entry): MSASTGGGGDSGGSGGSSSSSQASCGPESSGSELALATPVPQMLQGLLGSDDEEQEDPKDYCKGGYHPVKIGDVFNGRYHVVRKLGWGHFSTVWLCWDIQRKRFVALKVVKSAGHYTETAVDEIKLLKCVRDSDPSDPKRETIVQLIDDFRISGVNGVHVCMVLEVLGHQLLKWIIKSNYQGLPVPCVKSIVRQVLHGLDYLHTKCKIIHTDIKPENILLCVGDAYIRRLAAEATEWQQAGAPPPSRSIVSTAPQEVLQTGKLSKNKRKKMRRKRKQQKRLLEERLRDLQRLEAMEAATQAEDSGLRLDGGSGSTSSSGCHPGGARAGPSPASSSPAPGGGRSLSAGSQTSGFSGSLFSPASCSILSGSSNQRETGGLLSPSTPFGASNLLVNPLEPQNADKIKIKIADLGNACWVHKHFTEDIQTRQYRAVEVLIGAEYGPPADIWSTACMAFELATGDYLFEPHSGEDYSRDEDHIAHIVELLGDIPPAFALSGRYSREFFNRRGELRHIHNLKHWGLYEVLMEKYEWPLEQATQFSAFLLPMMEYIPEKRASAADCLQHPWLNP
Sequence of Mitogen-activated protein kinase 1 (Homo sapiens) (P28482 whole entry): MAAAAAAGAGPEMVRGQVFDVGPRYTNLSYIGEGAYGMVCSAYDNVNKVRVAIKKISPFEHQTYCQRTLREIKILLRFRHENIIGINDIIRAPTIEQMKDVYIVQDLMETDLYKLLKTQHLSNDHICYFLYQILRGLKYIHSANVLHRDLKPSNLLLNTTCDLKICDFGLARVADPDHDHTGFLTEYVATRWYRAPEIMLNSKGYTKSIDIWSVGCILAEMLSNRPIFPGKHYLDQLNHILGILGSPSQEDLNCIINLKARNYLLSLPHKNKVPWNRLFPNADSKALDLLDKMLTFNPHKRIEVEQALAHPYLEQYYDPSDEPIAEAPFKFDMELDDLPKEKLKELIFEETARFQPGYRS
Sequence of Glycogen synthase kinase-3 beta (Homo sapiens) (P49841 whole entry, looked up): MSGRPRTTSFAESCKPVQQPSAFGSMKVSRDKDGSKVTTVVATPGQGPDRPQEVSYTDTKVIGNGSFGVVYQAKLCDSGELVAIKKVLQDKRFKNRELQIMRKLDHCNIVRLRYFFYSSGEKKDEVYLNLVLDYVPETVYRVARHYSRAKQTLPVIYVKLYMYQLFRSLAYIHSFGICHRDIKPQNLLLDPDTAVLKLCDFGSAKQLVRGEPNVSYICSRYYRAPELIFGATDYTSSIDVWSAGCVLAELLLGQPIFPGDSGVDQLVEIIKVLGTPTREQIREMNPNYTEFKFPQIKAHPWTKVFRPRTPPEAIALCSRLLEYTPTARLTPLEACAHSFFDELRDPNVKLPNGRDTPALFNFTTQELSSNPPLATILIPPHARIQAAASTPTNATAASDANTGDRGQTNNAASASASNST

`Cc1c2ccc(N(C)c3ccnc(Nc4cccc(S(N)(=O)=O)c4)n3)cc2nn1C`: the inhibition in test [1] is 10.7%; in test [2], -4.42%; in test [3], -0.84%; in [4], -0.24%; in test [5] it was 10.6%; in test [6], 3.51%. The inhibition in test [7] is 7.66%; in test [8], 4.96%; in test [9], 5.77%; in [10] it was 5.75%; in test [11], 4.37%; in [12] it was -0.02%. Besides, the inhibition in [13] is -0.13%; in test [14], 2.68%; in test [15], 17.1%; in test [16], 7.06%; in [17], 16%; in test [18] it was 5.49%. Moreover, the inhibition in [19] stood at 5.64%; in [20], 5.17%.
In the case of `COc1cccc(-n2ncc3c(N/N=C/c4ccc(C(=O)NCCN(C)C)cc4)ncnc32)c1`, the inhibition in [1] stood at 79.4%; in [2], 47%; in [3], 78.8%; in test [4], 49.5%; in [5] it was 75.8%; in [6] it was 2.47%. The inhibition came to 3.96% in test [7]; 1.34% in test [8]; 4.38% in [9]; 3.11% in test [10]; 2.75% in test [11]; 1.28% in test [12]. Also, the inhibition was determined as 0.91% in test [13]; 2.36% in [14]; 11.8% in test [15]; 0.2% in test [16]; 3.19% in test [17]; 3.46% in test [18]. Moreover, the inhibition in test [19] came to 23.5%; in test [20] it was 4.06%.
Regarding `CCS(=O)(=O)c1ccc(OC)c(Nc2ncc(-c3cccc(C(C)=O)c3)o2)c1`, the inhibition in test [1] was 12.4%; in test [2], 5.49%; in [3], 23%; in [4], 5.03%; in [5], 27.3%; in test [6], -1.02%. Besides, the inhibition in test [7] was found to be 1.43%; in [8], 4.9%; in [9], 3.99%; in test [10], 2.3%; in [11], 4.06%; in [12], 0.96%. Also, the inhibition in test [13] was 0.97%; in test [14] it was 2.16%; in [15], 5.09%; in test [16], 3.95%; in test [17], 3.42%; in test [18] it was -0.9%. The inhibition in test [19] was 3.45%; in test [20] it was -1.65%.
As to `CCOc1ccc2c(-c3ccnc(Nc4cc(OC)cc(C(F)(F)F)c4)n3)cnn2n1`, the inhibition in test [1] is 28%; in test [2], 20.1%; in test [3], 61.9%; in test [4], 4.81%; in [5], 24.3%; in [6] it was 1.36%. Also, the inhibition was 5.36% in [7]; 0.19% in test [8]; 0.63% in test [9]; 0.36% in [10]; 2.27% in test [11]; -0.03% in test [12]. The inhibition in test [13] was -0.23%; in [14] it was 8.65%; in [15], 2.85%; in test [16], -0.59%; in test [17], 1.71%; in test [18] it was 0.55%. In addition, the values for the inhibition in test [19] and in test [20] were 2.07% and 3.42%, respectively.
Turning to `NC(=O)c1ccc2c(-c3ccnc(NCCCO)n3)c(-c3ccc(F)cc3)nn2c1`, the inhibition in [1] came to 41.3%; in test [2] it was 1.65%; in test [3], 4.85%; in [4], 5.71%; in test [5], 7.94%; in test [6] it was 38%. Further, the inhibition in test [7] amounted to 82.2%; in [8] it was 1.98%; in test [9], 14.9%; in test [10], 4.06%; in [11], 8.87%; in [12] it was 1.36%. For the same compound, the inhibition in test [13] came to 1.23%; in test [14], 74.9%; in test [15], 86.4%; in [16], 49.5%; in test [17], 68.7%; in test [18], 1.5%. Besides, the values for the inhibition in [19] and in test [20] were 6.27% and 2.09%, respectively.
For the compound `COc1cc(N2CCN(C(C)C)CC2)ccc1Nc1nc(Nc2cccc3ncccc23)c2cc[nH]c2n1`, the inhibition in test [1] was 5.17%; in [2], -1.1%; in test [3] it was 3.6%; in test [4] it was 1.11%; in test [5], 6.13%; in test [6], 0.17%. Further, the inhibition in test [7] was 5.14%; in test [8], -2.97%; in [9] it was -0.36%; in test [10], -2.04%; in test [11] it was 0.21%; in [12] it was -0.27%. Also, the inhibition in test [13] was 1.83%; in test [14], 1.44%; in [15] it was 2.03%; in test [16], -0.29%; in [17] it was 0.54%; in test [18], -1.75%. Further, the inhibition is -2.15% in [19] and -0.18% in [20].
For the compound `Fc1ccc(Nc2nccc(-c3c(-c4ccc(C(F)(F)F)cc4)nn4ncccc34)n2)cc1F`, the inhibition in test [1] is 3.82%; in test [2], 0.15%; in test [3] it was 4.43%; in [4], 0.47%; in test [5] it was 3.47%; in test [6] it was 1.98%. In addition, the inhibition is 3.63% in test [7]; 3.91% in [8]; 4.05% in test [9]; 1.81% in test [10]; -0.07% in [11]; 0.64% in test [12]. Besides, the inhibition in [13] was 0.08%; in test [14] it was 1.53%; in test [15] it was 8.46%; in test [16], 1.28%; in test [17], 3.29%; in test [18], -4.93%. For the same compound, the inhibition in test [19] came out at 4.25%; in test [20], 5.22%.

By inhibition is commonly meant the relative decrease from the control value, in per cent.
